Substitutions are numbered along the chain they refer to.
Assays:
Assay in all cases: protein-binding microarray (PBM); PBM: ~300 nM protein, 6 mM HEPES pH 7.8, 80 mM KCl, 0.5 mM EDTA, 0.5 mM EGTA, 6% glycerol, 35 ng/ul poly-dIdC, 1% milk, 1 h, room temperature; Ap Aiptasia and Nv Nematostella (sea anemones) / Co Capsaspora / Aq Amphimedon (sponge) / Dm Drosophila / Hu human; RHD is the Rel homology domain; high values mean tight binding
Conditions in all cases: dsDNA, one strand shown
[1] = target: T1, GST-Ap-NF-kB RHD (Exaiptasia pallida (Aiptasia), UniProt A0A913YAJ5 2-422)
T1 sequence: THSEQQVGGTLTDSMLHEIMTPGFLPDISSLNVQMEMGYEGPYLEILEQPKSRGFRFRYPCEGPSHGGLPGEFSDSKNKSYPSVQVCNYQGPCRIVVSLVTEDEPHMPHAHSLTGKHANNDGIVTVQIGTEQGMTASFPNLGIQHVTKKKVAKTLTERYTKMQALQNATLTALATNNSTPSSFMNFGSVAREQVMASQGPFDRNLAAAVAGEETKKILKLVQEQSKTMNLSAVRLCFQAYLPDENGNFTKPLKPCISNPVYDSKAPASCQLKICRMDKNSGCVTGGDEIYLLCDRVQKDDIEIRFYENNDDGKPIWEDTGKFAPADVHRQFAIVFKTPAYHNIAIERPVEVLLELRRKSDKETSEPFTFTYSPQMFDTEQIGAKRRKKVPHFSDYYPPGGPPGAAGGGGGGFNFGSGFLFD

[2] = target: T2, GST-Nv-NF-kB (Cys allele) (Nematostella vectensis, UniProt E5G601 2-411)
T2 sequence: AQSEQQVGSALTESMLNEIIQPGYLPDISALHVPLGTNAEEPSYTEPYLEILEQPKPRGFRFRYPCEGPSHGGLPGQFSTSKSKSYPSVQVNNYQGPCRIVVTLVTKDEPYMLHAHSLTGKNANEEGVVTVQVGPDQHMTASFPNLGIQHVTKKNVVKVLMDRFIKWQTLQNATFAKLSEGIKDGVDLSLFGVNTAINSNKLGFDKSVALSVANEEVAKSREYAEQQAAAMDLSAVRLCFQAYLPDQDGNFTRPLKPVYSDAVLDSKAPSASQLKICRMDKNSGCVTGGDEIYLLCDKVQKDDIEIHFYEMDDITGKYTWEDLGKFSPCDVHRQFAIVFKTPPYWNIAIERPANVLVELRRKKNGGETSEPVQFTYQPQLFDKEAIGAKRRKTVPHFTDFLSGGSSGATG

[3] = target: T3, GST-Nv-NF-kB (Ser allele) (Nematostella vectensis, UniProt A7UNT2 2-411)
T3 sequence: T2 sequence with Q21R, C66S, S207N, E215Q, V217A, E225K, A268E, D399E

[4] = target: T4, GST-Co-NF-kB (Capsaspora owczarzaki, UniProt F1ARL5 200-546)
T4 sequence: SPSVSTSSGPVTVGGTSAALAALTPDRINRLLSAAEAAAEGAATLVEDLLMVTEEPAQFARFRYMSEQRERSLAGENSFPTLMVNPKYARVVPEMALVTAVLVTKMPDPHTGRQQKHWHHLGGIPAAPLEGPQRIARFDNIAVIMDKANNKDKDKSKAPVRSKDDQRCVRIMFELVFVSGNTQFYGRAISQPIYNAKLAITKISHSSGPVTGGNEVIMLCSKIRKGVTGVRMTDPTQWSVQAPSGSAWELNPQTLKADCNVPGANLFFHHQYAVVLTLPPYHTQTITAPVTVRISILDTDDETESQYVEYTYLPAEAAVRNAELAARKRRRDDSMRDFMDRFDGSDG

[5] = target: T5, GST-Dm-Relish (Drosophila melanogaster, UniProt Q94527 99-473)
T5 sequence: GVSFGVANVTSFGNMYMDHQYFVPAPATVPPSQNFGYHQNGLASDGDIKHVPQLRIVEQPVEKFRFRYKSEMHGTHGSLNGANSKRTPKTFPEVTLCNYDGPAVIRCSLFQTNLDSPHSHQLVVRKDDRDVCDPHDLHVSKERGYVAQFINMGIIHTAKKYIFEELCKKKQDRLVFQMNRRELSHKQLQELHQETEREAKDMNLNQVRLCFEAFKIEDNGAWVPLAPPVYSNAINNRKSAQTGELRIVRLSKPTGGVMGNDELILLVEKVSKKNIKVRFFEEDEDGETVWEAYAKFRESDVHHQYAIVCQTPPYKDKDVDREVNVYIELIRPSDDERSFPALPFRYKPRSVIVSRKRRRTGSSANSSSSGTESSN

[6] = target: T6, GST-Aq-NF-kB (Amphimedon queenslandica, UniProt A9Y5G7 2-389)
T6 sequence: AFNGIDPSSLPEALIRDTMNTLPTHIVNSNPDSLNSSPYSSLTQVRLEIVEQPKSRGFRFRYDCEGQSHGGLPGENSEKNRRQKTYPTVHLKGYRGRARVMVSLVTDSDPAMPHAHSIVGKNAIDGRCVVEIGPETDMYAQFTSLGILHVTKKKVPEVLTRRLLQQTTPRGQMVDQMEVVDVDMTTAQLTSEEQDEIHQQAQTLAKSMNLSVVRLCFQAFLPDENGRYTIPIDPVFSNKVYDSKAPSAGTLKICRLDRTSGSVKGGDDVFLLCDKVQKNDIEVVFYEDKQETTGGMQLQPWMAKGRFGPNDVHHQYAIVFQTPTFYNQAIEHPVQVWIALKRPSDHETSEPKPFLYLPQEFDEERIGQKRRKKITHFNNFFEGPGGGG

[7] = target: GST-Hu-p50 (Homo sapiens, UniProt P19838 7-356)
GST-Hu-p50, sequence (P19838 7-356): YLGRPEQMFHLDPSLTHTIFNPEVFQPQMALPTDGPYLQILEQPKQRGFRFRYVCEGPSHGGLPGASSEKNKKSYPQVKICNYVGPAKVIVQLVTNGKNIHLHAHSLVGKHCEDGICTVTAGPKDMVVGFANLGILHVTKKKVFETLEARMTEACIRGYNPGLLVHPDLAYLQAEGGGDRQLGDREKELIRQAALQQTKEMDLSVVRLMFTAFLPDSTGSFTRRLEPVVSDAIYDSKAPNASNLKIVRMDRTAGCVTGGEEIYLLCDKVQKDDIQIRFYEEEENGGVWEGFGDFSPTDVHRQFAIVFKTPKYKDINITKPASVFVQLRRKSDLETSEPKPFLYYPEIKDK

Sequence	binding signal [1] [z-score]	binding signal [2] [z-score]	binding signal [3] [z-score]	binding signal [4] [z-score]	binding signal [5] [z-score]	binding signal [6] [z-score]	binding signal [7] [z-score]
CCGATTAACATCAGGAGCTCCCCTGATGTTAATCGGGTCTTGATTCGCTTGACGCTGCTG	4.8	2.61	1.84	2.71	1.84	4.7	2.1
CCGATTAACATCAAAATCCCCCTTGATGTTAATCGGGTCTTGATTCGCTTGACGCTGCTG	10.1	10.7	12.1	6.3	10.2	8.68	8.9
CCGATTAACATCAGGAATCCCCCTGATGTTAATCGGGTCTTGATTCGCTTGACGCTGCTG	10.9	10.2	9.39	5.73	10.2	9.58	7.57
CCGATTAACATCAGGAATTTCCCTGATGTTAATCGGGTCTTGATTCGCTTGACGCTGCTG	6.77	10.1	6.94	4.93	5.72	10.8	6.03
CCGATTAACATCAAGGGGAAAAATGATGTTAATCGGGTCTTGATTCGCTTGACGCTGCTG	6.62	8.51	11	9.12	4.24	6.11	6.67
CCGATTAACATCAAGATTTCCCCTGATGTTAATCGGGTCTTGATTCGCTTGACGCTGCTG	8.78	10.4	13.2	9.09	6.87	7.44	7.38
CCGATTAACATCAGGGGGCTTTATGATGTTAATCGGGTCTTGATTCGCTTGACGCTGCTG	5.16	5.53	4.34	1.85	6.23	5.44	5.71
CCGATTAACATCAAAAGGGAATTTGATGTTAATCGGGTCTTGATTCGCTTGACGCTGCTG	3.2	6.76	7.17	1.41	4.25	4.96	5.13
CCGATTAACATCAAAAGTCCCCATGATGTTAATCGGGTCTTGATTCGCTTGACGCTGCTG	7.92	7.91	7.59	3.45	8.38	7.23	6.84
CCGATTAACATCAAAAATTCCCCTGATGTTAATCGGGTCTTGATTCGCTTGACGCTGCTG	10.4	12.8	14	9.75	9.69	9.6	7.99
CCGATTAACATCAGGGAAGCCCCTGATGTTAATCGGGTCTTGATTCGCTTGACGCTGCTG	9.42	10.8	7.12	1.97	10.3	9.75	6.02
CCGATTAACATCAAAAACTCCCCTGATGTTAATCGGGTCTTGATTCGCTTGACGCTGCTG	9.29	8.96	9.57	6.91	8.62	8.06	6.46
CCGATTAACATCAAAAATCCCGGTGATGTTAATCGGGTCTTGATTCGCTTGACGCTGCTG	4.77	4.4	4.06	2.98	8.52	5.12	3.94
CCGATTAACATCAAAATTTCCCTTGATGTTAATCGGGTCTTGATTCGCTTGACGCTGCTG	5.11	8.26	7.99	5.01	4.81	7.6	5.41
CCGATTAACATCAGGAATCTCCCTGATGTTAATCGGGTCTTGATTCGCTTGACGCTGCTG	3.91	6.08	3.67	1.77	2.25	7.75	4.69
CCGATTAACATCAAAAATCCCCCTGATGTTAATCGGGTCTTGATTCGCTTGACGCTGCTG	11.1	11.4	12.8	8.5	10.1	9.28	8.05
CCGATTAACATCACTAAATCCCCTGATGTTAATCGGGTCTTGATTCGCTTGACGCTGCTG	6.91	7.06	9.63	3.45	6.49	5.34	6.6
CCGATTAACATCAAGGTTTCCCCTGATGTTAATCGGGTCTTGATTCGCTTGACGCTGCTG	7.4	8.19	10.3	8.15	7.08	6.28	6.46
CCGATTAACATCAGGGGTACCCCTGATGTTAATCGGGTCTTGATTCGCTTGACGCTGCTG	7.75	3.69	2.78	6.06	5.81	6.3	3.73
CCGATTAACATCAAATAATACCCTGATGTTAATCGGGTCTTGATTCGCTTGACGCTGCTG	3.69	5.65	5.61	1.91	3.33	6.24	4.35
CCGATTAACATCAGGGGGAACTATGATGTTAATCGGGTCTTGATTCGCTTGACGCTGCTG	6.91	5.64	7.61	9.06	4.89	4.97	5.9
CCGATTAACATCAGATTTCCCCCTGATGTTAATCGGGTCTTGATTCGCTTGACGCTGCTG	8.72	8.96	10.8	11	6.42	7.34	7.39

Source: publication PMC5700166
